Screening data deposited in PubChem by National Center for Advancing Translational Sciences (NCATS).
This is a sample that favours compounds with a hit; in the whole collection about 12% have one here.
Sm TGR block – qHTS Assay for the Inhibitors of Schistosoma Mansoni Peroxiredoxins. actives 3% (n = 360,000). AID 485364, 2010. Potency, µM (highest dose often 114 µM), for the others: top-dose activity change, negative = inhibition, usual class: inhibitors. purified TGR, DTNB reduction, TNB absorbance 405 nm; active = well fitted inhibition curve with a large enough effect; inconclusive = small, poorly fitted or top-dose-only effect; inactive = no such curve, though single readings can be large or run the other way; note: potency is the fitted concentration of half-maximal effect; % is set by controls: 0 for no effect and ±100 for the full control effect; nearly all actives have a fitted effect of over 60% in size
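TGR 20 nM + NADPH 100 uM (dispensed conc.), cpd preinc 15 min RT; start with NADPH (500 uM addition) then DTNB (15 mM addition). Kinetic TNB absorbance, 405 nm filter. Four-parameter Hill fit across titration.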
FMDV inh – High Throughput Screening for Foot and Mouth Disease Virus Antivirals | FMDV antiviral cell-based qHTS | Potency, µM (highest dose often 57.9 µM), without a hit: at the top dose activity change, negative = inhibition, actives largely listed as inhibitors | actives 1.2% (n = 410,000) | AID 1159524, 2015; calls by dose curve; tested in HEK293T cells; note: read-out not given here; potency is the fitted concentration of half-maximal effect; % is set by controls: 0 for no effect and ±100 for the full control effect; nearly all actives have a fitted effect of over 45% in size
Shiga inhibitor – A qHTS for Small Molecule Inhibitors of Shiga Toxin; Vero cells, Shiga toxin protein synthesis inhibition reporter; inhibition, % at 38.7 µM; actives 9.2% (n = 290,000); AID 2315, 2010; in the data active = inhibition mostly above about 28%, no sharp cut-off; inactive = mostly below about 43%; note: 0% is about no effect
Cycloheximide cs – Cycloheximide Counterscreen for Small Molecule Inhibitors of Shiga Toxin; AID 2314, 2010; actives 12% (n = 300,000); cell reporter, cycloheximide protein synthesis inhibition counterscreen; max response, %; in the data active = max response mostly above about 13%, no sharp cut-off; inactive = mostly below about 14%; note: read at 38.3 µM for the half of the compounds with a filed dose; 0% is about no effect
Active calls of the source: *; i = inactive; ? = inconclusive; / = no result shown; + = active, no number; ! = not active in a repeat.

SMILES	Sm TGR block	FMDV inh	Shiga inhibitor	Cycloheximide cs
CC(C)CN1CCc2nc(N3CCN(c4ncccn4)CC3)ncc2C1	8%	3%	/	/
Cc1ccc(NC(=O)C(NC2CCCc3ccccc32)c2ccccc2)c([N+](=O)[O-])c1 (stereo not given)	7%	10%	+	22*
Cc1ccc(SC[C@H](CC(C)C)N2CCN(C)CCC2=O)cc1	-17%	51%	84*	38*
CCC1(C2CCN(C(=O)c3ccc(C)cc3C)CC2)NC(=O)N(CCc2scnc2C)C1=O (stereo not given)	/	21%	/	/
Clc1ccc(-c2nnc(-c3ccccc3)o2)cn1	4%	76%	7	11*
CCC(=O)N1CCN(c2nc3ccc(Br)cc3s2)CC1	2%	-8%	59*	36*
Cc1cc(C)nc(SCc2nnc(SCC(=O)Nc3nc(-c4ccccc4)cs3)n2C)n1	?	?	-3	-3
CC1CCc2c(sc(NC(=O)c3nc4ncccn4n3)c2C#N)C1 (stereo not given)	5%	35%	-7	-1
COc1ccc(N2CC2c2ccncc2)cc1 (stereo not given)	-1%	-5%	13	5
Cc1cc(NCCCN2CCOCC2)n2nc(C)c(-c3ccccc3)c2n1	12%	-16%	21	-1
COC(=O)c1c(SC)nc2ccccc2c1OCc1ccc(C)cc1	17%	1%	/	/
O=C(Nc1cccc(F)c1)c1ccccc1	3%	35%	79*	38*
CCCCc1ccc(NC(=S)N2CCCC(C)C2)cc1 (stereo not given)	7%	44%	41*	21*
O=C(NNC(=O)c1ccccn1)c1cccc([N+](=O)[O-])c1	1%	18%	8	8
O=C(CSc1nnc(Cc2ccccc2)n1-c1ccc(F)cc1)N1CCOCC1	-3%	/	-21	-2
COc1ccc(Nc2nc3ccccc3n3cnnc23)cc1Cl	-1%	-20%	34	35*
CCC(C)Sc1oc(-c2ccco2)nc1S(=O)(=O)c1ccc(Cl)cc1 (stereo not given)	-13%	-5%	/	/
CCCCc1nc2cc(C(=O)N3CCCC3)ccc2o1	-5%	58%	68*	31*
Cc1cccc(C(=O)N/N=C/c2ccc(OC3CSC3)cc2)c1	8%	/	15	24*
CNC(=S)Nc1ccc(OC(F)(F)F)cc1	2%	16%	-3	4
COC(=O)c1sccc1S(=O)(=O)Nc1ccc(C)cc1	-1%	3%	2	16*
CC1(C)Cc2nc3sc4c(SCC(=O)O)ncnc4c3cc2CO1	-16%	?	-7	2
CCc1ccccc1-n1c(SCC(=O)N2CCCC2)nc2[nH]ncc2c1=O	0%	-14%	-11	6
C=Cc1cccc(NC(=O)COc2ccccc2)c1	0%	34%	41	35*
Cc1cccc(C(=O)N2CCN(c3ccc([N+](=O)[O-])c(N4CCOCC4)c3)CC2)c1	2%	-25%	-11	6
SMILES	Sm TGR block	FMDV inh	Shiga inhibitor	Cycloheximide cs
COc1ccccc1C(=O)N/N=C/c1ccc2c(c1)OCO2	-15%	49%	89*	35*
Cc1nc2cc(NC(=O)CCS(=O)(=O)c3ccccc3)ccc2s1	6%	24%	58*	37*
Cc1cc2nc(-c3ccc(SCc4ccc(C#N)cc4)nc3)[nH]c2cc1C	-18%	?	20	15
O=C(COC(=O)c1ccc(O)cc1O)c1ccc2c(c1)OCO2	-2%	17%	92*	76*
O=C(NCCSc1ccccn1)c1ccc(Cl)cc1Cl	4%	36%	-4	-2
O=C(CCCOc1ccc(Cl)cc1Cl)NCc1ccccn1	/	-3%	41	6
CCc1ccc(S(=O)(=O)N(C(=O)Oc2ccccc2)c2ccc3oc(C)c(C(=O)OC)c3c2)cc1	8%	-14%	/	/
COc1cc(O)c(C=NN2C(=O)CSC2=S)c(OC)c1	/	-3%	/	/
S=C(NCCCN1CCOCC1)N1CCN(c2nc(-c3ccc(Cl)cc3)cs2)CC1	6%	13µM*	5	-3
C=CCNC(=O)Nc1ccc(Br)cc1Cl	7%	-6%	60	13
O=S(=O)(NCCc1cn(S(=O)(=O)c2ccccc2)c2ccccc12)c1ccccc1	/	/	-2	-4
O=C(Oc1ccccc1)c1cccc(COC(=O)c2cnccn2)c1	12%	33%	+	36*
COc1ccc(C(=O)NCC2OCCc3ccccc32)cc1 (stereo not given)	18%	41%	151	28
O=C(OCC(=O)c1cccc2ccccc12)c1ccc(CO)cc1	16%	1%	77*	42*
Cc1ccnc(NC(c2ccccn2)c2c(C)[nH]c3ccccc23)c1 (stereo not given)	0.28µM*	-23%	18	7
CCC1(c2ccc(F)cc2)NC(=O)N(CC(=O)Nc2ccc(-c3nc4ccc(C)cc4s3)cc2)C1=O (stereo not given)	-11%	-12%	107*	39*
O=C(Nc1ccccc1NC(=O)c1ccco1)c1ccccc1	1%	?	-7	-13
O=C1CN(C(=O)/C=C/c2ccc(Br)cc2)CCN1	4%	23%	25	17*
O=[N+]([O-])c1ccc(NCCOc2ccccc2Cl)nc1	-26%	12%	44*	29*
N/C(=N\OC(=O)C12CC3CC(CC(C3)C1)C2)c1ccccn1	2%	19%	43*	41*
Cc1cccc(OCc2cc(-c3ccccc3)no2)c1C	7%	37%	86*	48*
COc1ccccc1NS(=O)(=O)NC(=O)c1cn(C)c2ccccc12	-1%	1%	10	12
Cc1cccc(Cn2c(=O)n(-c3ccc(Cl)c(Cl)c3)c(=O)c3c(C)c(C)sc32)c1	10%	0%	/	/
Cc1nn(C(C)C(=O)NC2C(=O)N3C(C(=O)O)=C(CSc4nnnn4C)CSC23)cc1Cl (stereo not given)	2.2µM*	-16%	-11	1
COc1ccc(CC(=S)NCCc2ccccc2)cc1	0%	23%	/	14*
SMILES	Sm TGR block	FMDV inh	Shiga inhibitor	Cycloheximide cs
CC(C)(C)c1ccc(C(=O)NC(=S)Nc2nc3c(s2)CCCC3)cc1	-2%	?	113*	69*
O=C(O)CCc1ccc(-c2ccccc2)n1-c1cccc(O)c1	14µM*	/	54*	23*
O=C(c1cnccn1)N1CCC2(CC1)CN(c1ccncc1)C2	/	1%	/	/
COc1ccc(-c2cn(-c3ccc(C)cc3C)c(=S)[nH]2)cc1OC	-24%	?	21	2
CCCCn1nnc(NC(=O)c2ccco2)n1	-4%	24%	13*	26*
N/C(=N\OC(=O)CSc1ccccc1)c1ccccn1	-1%	14%	99*	79*
